Inconclusive results are not listed. Unmarked numbers belong to inactive results. Active and inactive are the calls of the source. Calls follow the shape of the dose curve; as a rule, active = well fitted inhibition curve with a large enough effect; inconclusive = small, poorly fitted or top-dose-only effect; inactive = no such curve, though single readings can be large or run the other way.
% is scaled to controls: 0 for no effect and ±100 for the full control effect; potency is read from the fitted curve at half-maximal effect.

The nature of one experiment: qHTS assay to identify inhibitors of the type 1 interferon - major histocompatibility complex class I in skeletal muscle: Counter screen cell viability and HiBit confirmation (AID 1347412). Also: nearly all actives have a fitted effect of over 60% in size. To be noted: iHSKM muscle cells + IFN-b, HiBiT or CellTiter-Glo, 24 h; HiBiT. From the text:
Assay Submitter (PI): Travis B. Kinder Ph.D. & James Inglese Ph.D. Assay Development and Screening Technology Laboratory (ADST) National Center for Advancing Translational Sciences (NCATS), Rockville, MD National Institute of Health (NIH), Bethesda, Maryland Idiopathic inflammatory myopathies, collectively referred to as myositis, are a group of rare autoimmune diseases characterized by skeletal muscle inflammation, weakness, and usually accompanied by systemic pathologies of the skin, lungs, or vasculature. Current immunosuppressive therapies and glucocorticoids are often not curative and are accompanied by harsh side effects, especially in children with juvenile myositis. We initiated a drug repurposing and development program to identify more targeted, less toxic therapeutics to treat myositis. Although its cause is not known, muscle from a subset of patients have an abundance of the inflammatory type 1 interferon (IFN) and a down-stream product major histocompatibility complex class I (MHC class I), which are both thought to contribute to damage and weakness. We conducted quantitative high throughput screening on 6,576 compounds (4,679 unique) through a series of cell-based assays to identify those that inhibit the IFN-stimulated expression of MHC class I in muscle precursor cells (myoblasts). The compound identification and evaluation strategy utilized a primary screen with reporter-tagged MHC class I in genome-engineered myoblasts, ATP content counter screen for viability, HLA-ABC immunofluorescence secondary screen, and HLA-B RT-qPCR tertiary screen. The primary screen utilized CRISPR/Cas9 genome-engineering of immortalized human myoblasts, C25cl48, where a pro-luminescent reporter HiBit was fused to the C-terminus of endogenous MHC class I allele HLA-B*08:01 (HLA-B HiBit myoblasts). HiBit is an 11 amino acid fragment of NanoLuc luminescent reporter (Promega Corporation), and when complexed to the larger LgBit fragment, the reconstituted enzyme produces light in the presence of furimazine substrate (Schwinn et al., 2018). Briefly, HLA-B HiBit myoblasts were plated into 1536-well plates, treated with 4.0 ng/ml human IFN-beta and 650 inhibitory compounds identified from primary screening in a 12-point, 1:3 titration with a high final concentration of 46 uM. Compounds were pinned into duplicate plates, with one for HiBit confirmation and one for ATP content viability assay. After 24 hrs of treatment, cells were assayed by either Nano-Glo HiBiT Lytic Detection System (Promega) or CellTiter Glo (Promega), and luminescence measured by a ViewLux 1430 Ultra HTS (Perkin Elmer). References: Schwinn MK, Machleidt T, Zimmerman K, Eggers CT, Dixon AS, Hurst R, Hall MP, Encell LP, Binkowski BF, Wood K V. 2018. CRISPR-Mediated Tagging of Endogenous Proteins with a Luminescent Peptide. ACS Chem Biol 13:467-474. doi:10.1021/acschembio.7b00549
PROTOCOL TABLE (as described by Inglese et al., 2007) SEQUENCE No. (e.g., 1, 2, 3, etc.); […] (e.g., Cells, Incubation, Reagent, etc.); VALUE; DESCRIPTION 1a; Cells; 5 uL; Use a Multidrop Combi (Thermo Scientific) to seed 300 cells/well into 16 Greiner 1536 well white/solid bottom, high base, TC plates in 5 ul/well of iHSKM growth medium (GM) without dexamethasone into columns 1+2. Add metal lids with gas-exchange holes 1b; Cells; 5 uL; Use a Multidrop Combi (Thermo Scientific) to seed 300 cells/well into 16 Greiner 1536 well white/solid bottom, high base, TC plates in 5 ul/well of iHSKM GM without dexamethasone + 4 ng/ml IFN-b into columns 3 - 48. Add metal lids with gas-exchange holes 2; Incubate; 1 hr; Incubate at 37 C, 5% CO2, 95% RH 3; Compounds; 23 nl; Use Pin Tool (Wako) to transfer DMSO control, 92 uM final digitonin cytotoxic control, ruxolitinib IFN-b inhibitor control [High Concentration = 80 uM final, 16-pt, 1:2 in duplicate], and library compounds in DMSO. […]
`COCCNCc1ccc(-c2cc3nccc(Oc4ccc(NC(=S)NC(=O)Cc5ccc(F)cc5)cc4F)c3s2)nc1`: the Potency was 12.5 µM (active). On the same count and under the same terms, as for `COc1cc2nc(-c3cc(F)ccc3O)nc(N[C@@H]3CNC[C@H]3C(C)(C)O)c2cc1OC`, the figure is 8.83 µM (active); as for `COc1cc2ncnc(Oc3cccc(NC(=O)Nc4cc(C(C)(C)C(F)(F)F)on4)c3)c2cc1OC`, 24.9 µM (active); as for `CN1C/C=C/CCOc2cccc(c2)-c2ccnc(n2)Nc2cccc(c2)C1`, 0.111 µM (active). On the same count and under the same terms, as for `COc1cc(OC)cc(N(CCNC(C)C)c2ccc3ncc(-c4cnn(C)c4)nc3c2)c1`, the figure is 17.6 µM (active); as for `Cc1ccc(Nc2ncc3c(n2)N(C)C(=O)N(c2cc(NC(=O)c4cccc(C(F)(F)F)c4)ccc2C)C3)cn1`, 0.394 µM (active). The same measure, in the same setting: the value for `C=C1C(=O)O[C@@H]2[C@H]3O[C@]3(C)CC/C=C(\C)CC[C@@H]12` was 7.01 µM (active). On to `CN1CCC(c2c(O)cc(O)c3c(=O)cc(-c4ccccc4Cl)oc23)C1CO` (stereo unspecified), for which the Potency was 0.787 µM (active). On the same count and under the same terms, the value for `C=CC(=O)Nc1cc(Nc2nccc(-c3cn(C)c4ccccc34)n2)c(OC)cc1N(C)CCN(C)C` was 24.9 µM (active); that for `COc1cc(F)ccc1-c1ncnc(Nc2cccc(CS(C)(=N)=O)c2)n1` (stereo unspecified) was 0.991 µM (active); that for `O=C1NC(=O)/C(=C/c2ccc3nccc(-c4ccncc4)c3c2)S1` was 4.97 µM (active). Consider `O=Nc1c(-c2c(O)[nH]c3ccccc23)[nH]c2ccccc12`, for which the Potency was 14 µM (active). For `C=CC(=O)Nc1cccc(C)c1Nc1ncc2cc(-c3c(Cl)c(OC)cc(OC)c3Cl)ccc2n1`, the Potency was 15.7 µM (active).

Still in this experiment, the particulars now being: iHSKM muscle cells + IFN-b, HiBiT or CellTiter-Glo, 24 h; HiBiT; at 45.9 µM (top of the series).
For `Oc1ccc(Nc2nc(-c3ccc(Cl)cc3)cs2)cc1`, the activity change, negative = inhibition was -38.1%. On the same count and under the same terms, the value for `Nc1ncnc(Nc2ccc(OCc3ccccc3)c(Cl)c2)c1/C=N/OCCN1CCOCC1` was -8.78%; that for `O=c1c(-n2ccnn2)c[nH]n1-c1cc(N2CCOCC2)ncn1` was -24.7%.

`C[C@@H](Nc1cc(F)cc(F)c1)c1cc(C(=O)N(C)C)cc2c(=O)cc(N3CCOCC3)oc12`: the activity change, negative = inhibition was -23.5%. As for `N#Cc1ccc(-c2c(-c3ncn[nH]3)sc(N3CCOCC3)c2C#N)c(F)c1`, the activity change, negative = inhibition is -34.7%. On the same count and under the same terms, as for `COCc1c(-c2ccc(NC(=O)Nc3cc(C(F)(F)F)ccc3F)c(F)c2)c2c(N)ncnn2c1CN1CCOCC1`, the figure is -92%. Same read-out and setting: as for `CNCc1ccc(C)c(NC(=O)c2ccc(Nc3nc(-c4ccccc4)c4ccccc4n3)cc2)c1`, the figure is -20%.

The experiment is the same for the next values; noted with them: iHSKM muscle cells + IFN-b, HiBiT or CellTiter-Glo, 24 h; Viability.
`COCCNCc1ccc(-c2cc3nccc(Oc4ccc(NC(=S)NC(=O)Cc5ccc(F)cc5)cc4F)c3s2)nc1`: the Potency is 11.1 µM (active). As for `COc1cc2nc(-c3cc(F)ccc3O)nc(N[C@@H]3CNC[C@H]3C(C)(C)O)c2cc1OC`, the Potency is 31.3 µM (active).

The experiment is the same for the next values; noted with them: iHSKM muscle cells + IFN-b, HiBiT or CellTiter-Glo, 24 h; Viability; at 45.9 µM (top of the series).
In the case of `Oc1ccc(Nc2nc(-c3ccc(Cl)cc3)cs2)cc1`, the activity change, negative = inhibition is 7.19%.

As to `Nc1ncnc(Nc2ccc(OCc3ccccc3)c(Cl)c2)c1/C=N/OCCN1CCOCC1`, the activity change, negative = inhibition is 12.2%. For `O=c1c(-n2ccnn2)c[nH]n1-c1cc(N2CCOCC2)ncn1`, the activity change, negative = inhibition was -14.1%.

As to `COc1cc2ncnc(Oc3cccc(NC(=O)Nc4cc(C(C)(C)C(F)(F)F)on4)c3)c2cc1OC`, the activity change, negative = inhibition was -21.3%. The same measure, in the same setting: the value for `CN1C/C=C/CCOc2cccc(c2)-c2ccnc(n2)Nc2cccc(c2)C1` was -20%. Still for that read-out and setting: as for `C=C1C(=O)O[C@@H]2[C@H]3O[C@]3(C)CC/C=C(\C)CC[C@@H]12`, the figure is 0.032%; as for `CN1CCC(c2c(O)cc(O)c3c(=O)cc(-c4ccccc4Cl)oc23)C1CO` (stereo unspecified), -2.93%; as for `COc1cc(F)ccc1-c1ncnc(Nc2cccc(CS(C)(=N)=O)c2)n1` (stereo unspecified), -16.3%.

In the case of `C=CC(=O)Nc1cccc(C)c1Nc1ncc2cc(-c3c(Cl)c(OC)cc(OC)c3Cl)ccc2n1`, the activity change, negative = inhibition is 1.08%.

Values taken from PubChem BioAssay (NCATS).
